# Tgondii IFNg = T. gondii growth inhibition with IFN-gamma, primary screen, cell-based. Toxoplasma gondii growth in IFN-gamma-treated host cells; stronger effect = lower value. activity change, negative = inhibition, % (no concentration beside the values). 3.8% of 69,000 active. AID 1259416, 2018; in the data active = activity change below about -70%, passing the limit was not always enough;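 note: host cells are HeLa cells infected with Toxoplasma gondii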
# Starred values were filed as active, the others as inactive; ! = a repeat was not active. Only a selection was taken, and hits are over-represented in it overall.
SMILES,Tgondii IFNg
CS(=O)(=O)N1CCC2O[C@H](COCc3ccccn3)CCC21 (some centres undefined),-0.3
CCOc1cccc(C2c3[nH]c4ccccc4c3CCN2C(=O)c2ccccc2F)c1 (centres undefined),-64.5
COc1cccc(OCC(=O)NCCc2csc(-c3ccc(F)cc3)n2)c1,34.8
C#CCOC(=O)NC(=O)c1ccc(C(F)(F)F)cc1,-14.7
CCN(CC)S(=O)(=O)c1ccc2c(c1)cc(C(=O)NCCC(C)N1CCCC1)n2C (centres undefined),-36.2
CCOC(=O)c1cc(C)nc2c1c(=O)n(Cc1nc(-c3ccc(C)cc3)oc1C)c(=O)n2C,8.0
O=C(c1ccc2c(c1)OCO2)N1CCc2c([nH]c3ccccc23)C1c1ccc(F)cc1 (centres undefined),-109.4*
O=C(Cn1ncc2c(N3CCCCCC3)ncnc21)NCc1ccc2c(c1)OCO2,-96.5*
CCc1ccc(C2CC(=O)Nc3cc(O)c(C)cc32)o1 (centres undefined),19.7
Cc1cc(C)n(-c2ccc(CCC(=O)Nc3nc(-c4ccccn4)cs3)cc2)n1,-97.9*
c1cncc(COCC2CNCc3nccn3C2)c1 (centres undefined),-81.8*
O=C1CCC/C(=N/Nc2ccccc2)C1,62.7
CCOc1ccc(C2c3[nH]c4ccccc4c3CCN2C(=O)c2ccc(OC)cc2)cc1 (centres undefined),-76.2
COc1ccc(-c2nc(Cn3nnc(-c4nc(-c5ccncc5)no4)c3C)c(C)o2)cc1,3.8
COc1ccccc1-c1ccc2c(c1)[C@H]1[C@H](CCN1C(=O)C1CCC1)[C@H](CO)N2,-71.4*
Cc1nc(-c2cccs2)sc1NC(=O)Nc1ccc(Cl)cc1,65.0
Nc1ncc(C(=O)N2C[C@@H]3[C@@H]4CC[C@@H](C4)[C@@H]3C2)c(-c2ccccc2)n1,-5.2
Cc1nc(-c2cccnc2)nc(N2CCCN(c3ccc(C(F)(F)F)cn3)CC2)c1Cl,-97.9*
Cc1ccc(C)c(S(=O)(=O)N2CCC3(CC2)Nc2ccccc2-n2cccc23)c1,43.9
Cc1nn(Cc2nc(-c3ccc(NC(=O)c4cccs4)cc3)oc2C)c(C)c1C,-64.7
C[C@H](Cn1nnc2ccccc21)NC(=O)c1cc(C(C)(C)C)nn1C,2.5
Cn1c(CSCC(=O)Nc2ccccc2)nnc1SCC(=O)c1ccc(F)c(F)c1,3.1
c1ccc(-c2cc3c(N4CCc5ccccc54)ncnc3s2)cc1,-42.7
COc1ccc2c(c1)NC1(CCN(C(=O)Nc3ccc(F)cc3F)CC1)c1cccn1-2,136.4
N#Cc1ccc(Oc2cc(-c3ccccc3)nc(-c3ccc(Br)cc3)n2)cc1,75.5
SMILES,Tgondii IFNg
O=C(CN1CCC2(CCC1=O)NC(=O)c1ccccc1N2)Nc1ccc2ncccc2c1 (centres undefined),11.3
O=C(Cc1ccccc1)N1CCn2cc(Cn3cncn3)nc2C1,0.8
COc1ccc(N2CCN(C(=O)c3cncc(NS(=O)(=O)c4ccc(NC(C)=O)cc4)c3)CC2)cc1,2.7
Cc1cc(C(=O)N2CCCN(CC3CC3)C(C(C)C)C2)cc2sc(N)nc12 (centres undefined),-1.3
CC(C)CN1CC[C@H]2OCC[C@@H](C(=O)N3CCCO3)[C@@H]2C1,31.9
CC(=O)N1CC(=O)N(c2ccccc2)CC12CCN(C(=O)c1cccnc1)C2 (centres undefined),7.7
Cc1oc(-c2ccccc2)nc1CNS(=O)(=O)c1ccc(F)cc1,-6.5
Cc1onc(-c2ccccc2)c1CNC(=O)Nc1csc2ccccc12,-98.2*
Cc1cccc(-c2nc(Cn3nnc(C(=O)NCc4ccc5c(c4)OCO5)c3C)c(C)o2)c1,-95.2*
CCOc1ccc(C(=O)N2CCC3(CC2)NC(=O)c2cc(C)ccc2N3C)cc1,9.2
COCc1nc(NCC2(N3CCOCC3)CCCCC2)c2cnn(C)c2n1,-51.4
CCN1CCC2(CC1)OC(=O)C(C)=C2C(=O)Nc1cc(OC)ccc1OC,484.4
CCOC(=O)c1c(NC(=O)Nc2ccc(C)cc2)sc2c1CCN(C(=O)OCC)C2,-97.2*
CNC(=O)CC(C)N(C)Cc1cc(F)c(F)c(F)c1 (centres undefined),-1.5
CC(c1ccc(-c2cncc(C(N)=O)c2)cc1)N1CCOCC1 (centres undefined),2.0
COc1cc(C)nc(OCCNC(=O)COc2ccc(Cl)cc2C)n1,-7.7
CCOc1cccc(C2c3[nH]c4ccccc4c3CCN2C(=O)c2cc(OC)c(OC)c(OC)c2)c1 (centres undefined),-51.7
O=C(Nc1cccc2ccccc12)NC1CCCCC1,-93.1*
CC(C)CC(NC(=O)C1Cc2ccccc2C1)c1nnc2n1CCNCC2 (centres undefined),51.9
O=C(NCc1cncc2c1CCN(Cc1ccc(F)cc1)C2)C1CC1,1.2
C=CC(=O)Nc1cccc(Nc2nc(Nc3ccc(OCCOC)cc3)ncc2F)c1,-44.6
O=C(Cn1c(=O)cc(C(=O)N2CCCCC2)c2ccccc21)Nc1ccc(Br)cc1F,-38.7
Cc1cc(NC(=O)C(C)Cn2nc(C)c(C)c2C)ccc1NC(=O)CN1CCCCC1 (centres undefined),-4.6
O=c1n(Cc2ccncc2)nc(C(F)(F)F)c2cccn12,10.5
Cc1ccc(NC(=O)Cn2ccc3ccc(-c4nnc(C)o4)cc32)nc1,5.3
SMILES,Tgondii IFNg
COc1ccc(CNC(=O)Cn2ncc3c(N4CCN(C)CC4)ncnc32)cc1,-0.1
O=C(O)/C=C/c1ccc(-c2ccc(O)c(C34CC5CC(CC(C5)C3)C4)c2)cc1,-78.7*
Cc1ccc(CN(Cc2ccc3c(c2)OCO3)Cc2cnc(C)[nH]2)cc1,-28.1
COc1ccccc1OCC(=O)O,25.4
Cc1ccc2nc(-c3ccc(Cl)c(C)c3)cn2c1,-97.2*
Cc1cc(Cl)ccc1OCCCC(=O)N1CCN(C)CC1,15.5
Cc1oc(-c2cccc(Cl)c2)nc1CN1CCN(C(=O)Nc2ccc(Cl)cc2)CC1,-7.1
CCOc1ccc(NC(=O)Cn2c(=O)cc(-c3nc(C)no3)c3ccccc32)cc1,21.1
Cc1cc(=O)[nH]n(-c2ccccc2)c1=O,-48.8
O=C(CC1=CCNCC1)N1CCC(c2n[nH]c(=O)n2-c2ccccc2)CC1,-73.3*
COc1cccc(NC(=O)CC2NCCNC2=O)c1 (centres undefined),46.2
Cc1nnsc1C(=O)Nc1ccc(-n2nc(C(F)(F)F)cc2C(F)(F)F)cc1,-81.4*
CCN1CCN(C(=O)Cn2ncc3c(N4CCN(c5ccccc5)CC4)ncnc32)CC1,27.9
CCn1c(-c2cc(NC(=O)c3ccncc3)n[nH]2)cc2c(OC)cccc21,-103.0*
COc1c2ccoc2cc2oc(=O)ccc12,-87.4*!
CC(C)n1cnc2c(NCc3ccccc3)nc(NCCCO)nc21,-4.9
CC(C)c1ccc(/C=C/C(=O)O)cc1,1.2
CN(Cc1cnc(-c2ccccn2)nc1)Cc1cccc2ncccc12,-0.1
Cc1ccsc1-c1nccn1CCc1ccco1,9.8
CCOC(=O)c1[nH]c(C)c(CN2CC3CCCN3C[C@@H]2C)c1C (some centres undefined),-18.3
CC(Cc1ccc2c(c1)OCO2)CN(CCN1CCOCC1)Cc1cccnc1 (centres undefined),-55.1
Clc1cccc(Cl)c1Cn1ccnc1,1.3
CN(Cc1ccccc1)C(=O)c1nc(Nc2ccc(F)cc2)c2ccccc2n1,25.0
CCc1nc(NC(=O)NCc2cccc(C)n2)nn1C,10.7
O=C(/C=C/c1ccccc1)NC(=O)c1ccccc1O,-66.3
